The text below walks through data of PubChem BioAssay (NCATS).

The structures appear in SMILES notation. Records with an inconclusive call do not appear. Active and inactive are the calls of the source. Unless noted, the call rests on the fitted dose curve; in most records, active means well fitted curve in the direction sought with a large enough effect; inconclusive means small, poorly fitted or top-dose-only effect, or another doubt; inactive means no such curve, though single readings can be large; an effect the other way counts as inactive or inconclusive.

For assay [1], the target named is Luciferin 4-monooxygenase (Photinus pyralis) (UniProt P08659). In words: Biochemical firefly luciferase enzyme assay for NPC (AID 624030).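 Further: purified P. pyralis luciferase at 10 nM with luciferin and ATP substrate; nearly all actives have a fitted effect of over 70% in size.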 The procedure, abridged:
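Counter-screen for direct inhibition of the luciferase enzyme by approved-drug library compounds, run at 10 nM enzyme in 50 mM Tris acetate (final). Luminescence was read within 5 min of enzyme-buffer addition and normalized to PTC124 versus DMSO (0%).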

A short description of assay [2]: S16 Schwann cell viability assay (CellTiter-Glo assay) (AID 624031).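 Further: cellular ATP luminescence as a viability measure; nearly all actives have a fitted effect of over 70% in size.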 The procedure, abridged: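 Native S16 rat Schwann cells in DMEM/10% FBS without phenol red were incubated overnight, then exposed to compounds for 24 h at 37 °C/5% CO2. Viability was read as ATP luminescence (CellTiter-Glo), normalized to no-cell wells and DMSO (0%).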
(In general: Cellular ATP, detected with luciferase, serves as a proxy for viable cell number.)

A short description of assay [3]: S16 Schwann cell PMP22 intronic element beta-lactamase assay (AID 624044; calls by dose curve; further: nearly all actives have a fitted effect of over 15% in size; further: potency means the concentration at half of the fitted maximal effect). The conditions noted are these: S16 rat Schwann cells, PMP22 element beta-lactamase FRET, 24 h; ratio activity, negative = inhibition: at 38.3 µM (top of the series). The procedure, abridged:
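Beta-lactamase reporter under a PMP22 intronic regulatory element in stable S16 rat Schwann cells; 24 h compound exposure. 460 nm blue signal normalized between DMSO (0%) and potassium clavulanate, with 535 nm FRET tracking viability; curves classed by r2 and response.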

The next assay has as its system 7G8. The experiment in a line: qHTS profiling for inhibitors of Plasmodium falciparum proliferation (AID 504749). Further: nearly all actives have a fitted effect of over 60% in size. Further: potency means the concentration at half of the fitted maximal effect. The conditions noted are these: P. falciparum in erythrocytes, SYBR Green DNA, 72 h; series mostly up to 28.7 µM. The procedure, abridged: (§1)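 Quantitative HTS: compounds pinned into medium, infected erythrocytes added (0.3% parasitemia, 2.5% hematocrit), 72 h culture at 37 C under 5% CO2. Saponin/Triton lysis with SYBR Green I, overnight RT, then fluorescence read.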
In general terms: qHTS replaces the single test concentration by a dilution series.

The next assay concerns ATS95. The description is as above. As to conditions: P. falciparum in erythrocytes, SYBR Green DNA, 72 h; series mostly up to 28.7 µM. The method in brief:
as §1

The next assay has as its system CP215. The assay is described as above. The conditions noted are these: P. falciparum in erythrocytes, SYBR Green DNA, 72 h; series mostly up to 28.7 µM. The procedure, abridged: as §1
For another assay, the system named is CP247. The assay is described as above. The conditions noted are these: P. falciparum in erythrocytes, SYBR Green DNA, 72 h; series mostly up to 28.7 µM. The method in brief: as §1
Another assay has as its system CP260. The description is as above. The conditions noted are these: P. falciparum in erythrocytes, SYBR Green DNA, 72 h; series mostly up to 28.7 µM. The method in brief:
as §1

The subject of the next assay is CP266. Described as above. As to conditions: P. falciparum in erythrocytes, SYBR Green DNA, 72 h; series mostly up to 28.7 µM. The method in brief:
as §1

A further assay deals with CP291. The description is as above. As to conditions: P. falciparum in erythrocytes, SYBR Green DNA, 72 h; series mostly up to 28.7 µM. The method in brief: as §1
The test system of another assay is CP297. The description is as above. The conditions noted are these: P. falciparum in erythrocytes, SYBR Green DNA, 72 h; series mostly up to 28.7 µM. The method in brief:
as §1

The subject of the next assay is CP335. The assay is described as above. The conditions noted are these: P. falciparum in erythrocytes, SYBR Green DNA, 72 h; series mostly up to 28.7 µM. The method in brief: as §1
In the next assay the test system is DIV17. The description is as above. As to conditions: P. falciparum in erythrocytes, SYBR Green DNA, 72 h; series mostly up to 28.7 µM. The procedure, abridged:
as §1

The test system of the next assay is GB4. Described as above. As to conditions: P. falciparum in erythrocytes, SYBR Green DNA, 72 h; series mostly up to 28.7 µM. The method in brief:
as §1

The subject of a further assay is P93_24. The assay is described as above. As to conditions: P. falciparum in erythrocytes, SYBR Green DNA, 72 h; series mostly up to 28.7 µM. The procedure, abridged:
as §1

A further assay deals with PC15. The description is as above. As to conditions: P. falciparum in erythrocytes, SYBR Green DNA, 72 h; series mostly up to 28.7 µM. The procedure, abridged:
as §1

The next assay relates to PC26. The assay is described as above. As to conditions: P. falciparum in erythrocytes, SYBR Green DNA, 72 h; series mostly up to 28.7 µM. The method in brief: as §1
For the next assay, the system named is PC49. The assay is described as above. The conditions noted are these: P. falciparum in erythrocytes, SYBR Green DNA, 72 h; series mostly up to 28.7 µM. The method in brief: as §1
A further assay relates to TAB109. Described as above. As to conditions: P. falciparum in erythrocytes, SYBR Green DNA, 72 h; series mostly up to 28.7 µM. The method in brief:
as §1

The next assay concerns TAB165. Described as above. As to conditions: P. falciparum in erythrocytes, SYBR Green DNA, 72 h; series mostly up to 28.7 µM. The method in brief: as §1

Chain of Luciferin 4-monooxygenase (Photinus pyralis) (P08659 whole entry, looked up): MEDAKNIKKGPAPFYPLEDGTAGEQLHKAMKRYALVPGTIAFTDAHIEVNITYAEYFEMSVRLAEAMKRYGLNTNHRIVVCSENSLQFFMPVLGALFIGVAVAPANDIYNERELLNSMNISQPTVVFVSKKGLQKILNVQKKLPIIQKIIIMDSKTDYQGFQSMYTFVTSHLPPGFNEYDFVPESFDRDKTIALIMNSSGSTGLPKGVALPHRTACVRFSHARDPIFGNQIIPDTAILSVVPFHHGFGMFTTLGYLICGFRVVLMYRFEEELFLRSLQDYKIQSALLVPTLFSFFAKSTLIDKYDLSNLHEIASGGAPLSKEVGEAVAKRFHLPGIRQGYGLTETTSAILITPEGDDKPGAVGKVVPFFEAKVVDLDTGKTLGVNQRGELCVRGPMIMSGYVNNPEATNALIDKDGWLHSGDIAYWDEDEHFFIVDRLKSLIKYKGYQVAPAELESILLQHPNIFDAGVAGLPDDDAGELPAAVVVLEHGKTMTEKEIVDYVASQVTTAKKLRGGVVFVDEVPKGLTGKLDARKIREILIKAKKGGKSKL

On to `CCCCC/C(C=O)=C/c1ccccc1`, for which the Potency result (in assay [1]; in [2]; in [3]; with 7G8; in the assay with ATS95; in the assay on CP215) was “inactive” each time. The Potency result in the assay with CP247, in the assay on CP260, in the assay with CP266, in the assay with CP291, with CP297 and with CP335 was “inactive” throughout. Further, the Potency result in the assay with DIV17, in the assay with GB4, in the assay on P93_24, in the assay on PC15, in the assay with PC26 and in the assay on PC49 was “inactive” throughout. For the same molecule, the Potency result in the assay on TAB109 and in the assay with TAB165 was “inactive” throughout.
Consider `C[n+]1c2cc(N)ccc2cc2ccc(N)cc21`, for which the Potency entry in assay [1], in [2] and in assay [3] was “inactive” in each case. In addition, the Potency with 7G8 is 63.1 nM (active); in the assay with ATS95 it was 1120 nM (active); in the assay on CP215, 1070 nM (active); with CP247 it was 1120 nM (active); with CP260, 316 nM (active); in the assay with CP266, 1350 nM (active). Further, the Potency in the assay with CP291 is 1200 nM (active); with CP297, 1350 nM (active); in the assay with CP335, 849 nM (active); in the assay with DIV17, 269 nM (active); in the assay on GB4 it was 213 nM (active); in the assay with P93_24, 562 nM (active). The Potency is 178 nM (active) in the assay on PC15; 1350 nM (active) in the assay on PC26; 447 nM (active) in the assay with PC49; 447 nM (active) with TAB109; 398 nM (active) in the assay on TAB165.
Consider `CCC(C(=O)O)C1OC(C(C)C(O)C(C)C(=O)C(CC)C2OC3(C=CC(O)C4(CCC(C)(C5CCC(O)(CC)C(C)O5)O4)O3)C(C)CC2C)C(C)CC1C` (centres undefined), for which, in assay [1], the Potency entry was “inactive”. The Potency in [3] is 6300 nM (active); in the assay with 7G8, 79.4 nM (active); in the assay on ATS95, 178 nM (active); in the assay with CP215, 60.1 nM (active); in the assay with CP247, 112 nM (active); with CP260, 112 nM (active). Also, the Potency in the assay on CP266 was 151 nM (active); with CP291, 60.1 nM (active); in the assay on CP297, 135 nM (active); with CP335, 42.6 nM (active); with DIV17 it was 75.7 nM (active); in the assay on GB4 it was 53.6 nM (active). In addition, the Potency was 178 nM (active) with P93_24; 158 nM (active) in the assay with PC15; 75.7 nM (active) with PC26; 251 nM (active) in the assay with PC49; 112 nM (active) in the assay on TAB109; 158 nM (active) in the assay on TAB165.
For `C[C@H]1OC(OC2C(O)[C@@H](O)C(OC3C(O)[C@@H](O)C(O)O[C@@H]3CO)O[C@@H]2CO)[C@H](O)C(O)C1N[C@H]1C=C(CO)[C@@H](O)[C@H](O)C1O` (some centres undefined), the Potency entry (in [1]; in [2]; in assay [3]; in the assay with 7G8; in the assay on ATS95; with CP215) was “inactive” in each case. For the same molecule, the Potency entry in the assay on CP247, in the assay with CP260, in the assay with CP266, in the assay with CP291, in the assay on CP297 and in the assay on CP335 was “inactive” throughout. The Potency result in the assay with DIV17, in the assay on GB4, with P93_24, in the assay on PC15, with PC49 and with TAB109 was “inactive” throughout. Besides, the Potency result in the assay on TAB165 is “inactive”.
Regarding `OCC1O[C@H](Oc2ccc(O)cc2)C(O)C(O)C1O` (some centres undefined), the Potency result (in [1]; in assay [2]; in the assay on 7G8; in the assay on ATS95; in the assay on CP215; with CP247) was “inactive” each time. In addition, the Potency result in the assay on CP260, with CP266, with CP291, in the assay with CP297, with CP335 and with DIV17 was “inactive” each time. Besides, the Potency entry in the assay on GB4, in the assay on PC15, in the assay with PC26, in the assay with PC49, with TAB109 and in the assay on TAB165 was “inactive” each time.
As to `C[C@H]1[C@@H](OC(=O)CCC(=O)O)OC2OC3(C)CC[C@H]4[C@H](C)CC[C@@H]1[C@@]24OO3` (some centres undefined), the Potency result in assay [1] and in assay [3] was “inactive” each time. The Potency with 7G8 is 1.4 nM (active); with ATS95, 5 nM (active); in the assay with CP215, 5.4 nM (active); in the assay with CP247, 5 nM (active); in the assay with CP260 it was 5 nM (active); in the assay with CP266 it was 23.9 nM (active). In addition, the Potency is 4.3 nM (active) with CP291; 4.8 nM (active) in the assay with CP297; 4.8 nM (active) in the assay on CP335; 4.3 nM (active) with DIV17; 3 nM (active) with GB4; 2.2 nM (active) with P93_24. Also, the Potency in the assay on PC15 is 4.5 nM (active); with PC26, 3.4 nM (active); in the assay with TAB109 it was 2.5 nM (active); with TAB165, 1.8 nM (active).
